Our source for the Percent Effect values is ChEMBL document CHEMBL3988442, “University of Dundee, Small-Polar-MMV Screening Library” (2021).

Molecules are shown by their SMILES. For some assays here: Potency and affinity values are given separately.

Holding throughout (design): scale not given: direction of the effect not stated beside the values
For experiment [1], the target named is Protein translocase subunit SecA (Escherichia coli (strain K12)) (UniProt P10408). In words: Assay to Identify E. coli SecA ATPase Inhibitors. The format is functional. Conditions: 30 µM.
The target of experiment [2] is T1, Ubiquitin-activating enzyme e1, putative (Leishmania donovani (strain BPK282A1)) (UniProt E9BSI1).
T1 sequence (whole entry): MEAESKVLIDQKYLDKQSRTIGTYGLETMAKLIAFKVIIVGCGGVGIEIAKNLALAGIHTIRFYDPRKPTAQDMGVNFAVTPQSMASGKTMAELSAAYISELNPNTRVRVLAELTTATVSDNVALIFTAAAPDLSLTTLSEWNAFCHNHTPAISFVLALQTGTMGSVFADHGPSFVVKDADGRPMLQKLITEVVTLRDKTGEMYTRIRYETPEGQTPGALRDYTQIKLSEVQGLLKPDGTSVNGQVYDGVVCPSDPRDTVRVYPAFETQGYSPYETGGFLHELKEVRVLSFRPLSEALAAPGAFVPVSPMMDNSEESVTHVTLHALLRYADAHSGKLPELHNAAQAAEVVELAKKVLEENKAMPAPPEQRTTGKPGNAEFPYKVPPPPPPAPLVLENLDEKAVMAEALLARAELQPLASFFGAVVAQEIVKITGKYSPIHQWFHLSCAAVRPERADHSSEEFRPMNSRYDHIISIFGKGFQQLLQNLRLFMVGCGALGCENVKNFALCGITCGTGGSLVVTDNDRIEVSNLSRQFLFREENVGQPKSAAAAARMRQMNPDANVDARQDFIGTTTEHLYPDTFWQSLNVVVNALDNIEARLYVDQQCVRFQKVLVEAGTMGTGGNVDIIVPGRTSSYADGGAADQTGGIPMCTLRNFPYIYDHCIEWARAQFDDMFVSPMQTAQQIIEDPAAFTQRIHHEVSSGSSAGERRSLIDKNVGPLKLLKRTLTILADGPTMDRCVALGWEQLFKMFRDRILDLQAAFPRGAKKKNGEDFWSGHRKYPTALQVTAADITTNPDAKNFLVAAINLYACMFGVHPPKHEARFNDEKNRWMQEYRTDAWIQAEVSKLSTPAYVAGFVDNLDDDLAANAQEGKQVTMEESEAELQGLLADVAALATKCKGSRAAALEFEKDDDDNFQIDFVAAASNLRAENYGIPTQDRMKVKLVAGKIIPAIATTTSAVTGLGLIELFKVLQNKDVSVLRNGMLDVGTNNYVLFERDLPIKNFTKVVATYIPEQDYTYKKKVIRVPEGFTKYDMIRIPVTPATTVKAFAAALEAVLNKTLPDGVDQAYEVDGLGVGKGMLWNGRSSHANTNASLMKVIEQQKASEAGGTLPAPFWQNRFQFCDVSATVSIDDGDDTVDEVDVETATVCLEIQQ
In words: Leishmania donovani Ubiquitin Activating Enzyme (LdE1). Format: functional. Particulars: 30 µM.

For experiment [3], the target named is AMP-activated protein kinase, AMPK (Homo sapiens) (UniProt P54646+O43741+P54619+Q9UGJ0+Q9Y478+Q13131+Q9UGI9). In words: AMP-dependent Kinase enzyme assay. An in vitro enzyme assay that detects ADP turnover that is directly proportional to AMPK activity. This uses naive AMPK that is activated during the assay with MK-8722. Conditions: 30 µM. Format: functional.

For experiment [4], the target named is Sialic acid-binding Ig-like lectin 9 (Homo sapiens) (UniProt Q9Y336). In words: Hs-Siglec9 ALPHAscreen SOP 20170721. Conditions: 10 µM.
Another experiment concerns Trypanosoma cruzi. The experiment in a line: Trypanosoma cruzi phosphomannomutase and mannose-1-phosphate guanylyltransferase assay. Particulars: 10 µM. Format: functional.
The target in experiment [5] is T2, Arginase-2, mitochondrial (Homo sapiens) (UniProt P78540).
T2 sequence (whole entry): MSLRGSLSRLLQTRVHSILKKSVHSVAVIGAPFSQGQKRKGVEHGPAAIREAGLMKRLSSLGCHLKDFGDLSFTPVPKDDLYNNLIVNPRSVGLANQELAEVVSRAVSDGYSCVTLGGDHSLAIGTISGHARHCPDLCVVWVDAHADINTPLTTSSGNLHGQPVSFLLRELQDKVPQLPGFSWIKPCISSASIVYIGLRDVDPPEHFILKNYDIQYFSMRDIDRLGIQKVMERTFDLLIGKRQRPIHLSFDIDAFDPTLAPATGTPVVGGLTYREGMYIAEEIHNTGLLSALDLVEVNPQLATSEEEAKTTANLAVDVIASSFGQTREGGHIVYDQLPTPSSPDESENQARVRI
The experiment in a line: in vitro enzyme assay to detect the production of urea directly proportional to the activity of Arginase II. Note: in the data most compounds retested in dose-response had high values. Format: functional. Conditions: 33.3 µM.

Experiment [6] addresses T3, Proteasome subunit beta (Trypanosoma cruzi) (UniProt O96673).
T3 sequence (whole entry): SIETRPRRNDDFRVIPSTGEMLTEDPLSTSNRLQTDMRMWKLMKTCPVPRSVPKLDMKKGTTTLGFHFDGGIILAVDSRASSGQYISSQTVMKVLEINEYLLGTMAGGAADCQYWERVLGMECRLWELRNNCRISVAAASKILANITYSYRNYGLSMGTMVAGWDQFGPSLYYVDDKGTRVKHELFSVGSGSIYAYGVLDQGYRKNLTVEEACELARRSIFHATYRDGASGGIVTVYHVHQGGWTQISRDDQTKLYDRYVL
The experiment in a line: Trypanosoma cruzi proteasome chymotrypsin-like activity (TcProtChymo) assay. Note: in the data most compounds retested in dose-response had high values. Format: functional. Particulars: 9.37 µM.

For the next experiment, the species on record is Homo sapiens. The experiment in a line: To identify inhibition of the IFN signalling (Jak-Stat) pathway via expression of an eGFP reporter gene under the control of an IFN-stimulated response element (ISRE) containing MxA promoter. Particulars: 30 µM. Format: functional.
Experiment [7] deals with T4, Tyrosyl-tRNA synthetase, putative (Trypanosoma cruzi (strain CL Brener)) (UniProt Q4DSP6).
T4 sequence (whole entry): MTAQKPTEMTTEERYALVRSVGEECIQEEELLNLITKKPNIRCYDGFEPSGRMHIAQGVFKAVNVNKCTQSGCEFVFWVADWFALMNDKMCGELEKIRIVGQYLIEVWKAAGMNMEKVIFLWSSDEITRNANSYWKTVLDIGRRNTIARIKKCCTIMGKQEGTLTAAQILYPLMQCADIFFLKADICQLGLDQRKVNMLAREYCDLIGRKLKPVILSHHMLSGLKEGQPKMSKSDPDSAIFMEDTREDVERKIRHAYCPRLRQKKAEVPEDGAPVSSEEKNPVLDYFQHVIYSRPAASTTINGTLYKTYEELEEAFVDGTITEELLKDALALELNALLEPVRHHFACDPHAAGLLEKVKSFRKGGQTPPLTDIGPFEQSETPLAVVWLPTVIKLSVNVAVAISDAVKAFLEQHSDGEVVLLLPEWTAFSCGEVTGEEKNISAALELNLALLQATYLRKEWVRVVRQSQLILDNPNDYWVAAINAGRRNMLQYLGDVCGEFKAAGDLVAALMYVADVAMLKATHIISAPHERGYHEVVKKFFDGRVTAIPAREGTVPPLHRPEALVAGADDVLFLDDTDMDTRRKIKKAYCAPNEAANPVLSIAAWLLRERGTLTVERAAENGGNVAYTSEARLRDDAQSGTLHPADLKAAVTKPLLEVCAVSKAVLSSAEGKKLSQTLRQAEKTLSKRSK
The experiment in a line: Trypanosoma cruzi tyrosyl tRNA synthetase (TcYRS) _High Tyrosine SOP. Note: in the data most compounds retested in dose-response had high values. Conditions: 30 µM. The format is functional.

Experiment [8] concerns the target T4, Tyrosyl-tRNA synthetase, putative (Trypanosoma cruzi (strain CL Brener)). The experiment in a line: Trypanosoma cruzi tyrosyl tRNA synthetase (TcYRS) SOP. The format is functional. Particulars: 30 µM.
Experiment [9] has as its target Chromo domain-containing protein 1 (Saccharomyces cerevisiae (strain ATCC 204508 / S288c) (Baker's yeast)) (UniProt P32657). In words: ScCHD-1 Enzyme Inhibition Assay. Note: in the data most compounds retested in dose-response had high values. The format is functional. Conditions: 30 µM.

Protein translocase subunit SecA (Escherichia coli (strain K12)), sequence (P10408 whole entry): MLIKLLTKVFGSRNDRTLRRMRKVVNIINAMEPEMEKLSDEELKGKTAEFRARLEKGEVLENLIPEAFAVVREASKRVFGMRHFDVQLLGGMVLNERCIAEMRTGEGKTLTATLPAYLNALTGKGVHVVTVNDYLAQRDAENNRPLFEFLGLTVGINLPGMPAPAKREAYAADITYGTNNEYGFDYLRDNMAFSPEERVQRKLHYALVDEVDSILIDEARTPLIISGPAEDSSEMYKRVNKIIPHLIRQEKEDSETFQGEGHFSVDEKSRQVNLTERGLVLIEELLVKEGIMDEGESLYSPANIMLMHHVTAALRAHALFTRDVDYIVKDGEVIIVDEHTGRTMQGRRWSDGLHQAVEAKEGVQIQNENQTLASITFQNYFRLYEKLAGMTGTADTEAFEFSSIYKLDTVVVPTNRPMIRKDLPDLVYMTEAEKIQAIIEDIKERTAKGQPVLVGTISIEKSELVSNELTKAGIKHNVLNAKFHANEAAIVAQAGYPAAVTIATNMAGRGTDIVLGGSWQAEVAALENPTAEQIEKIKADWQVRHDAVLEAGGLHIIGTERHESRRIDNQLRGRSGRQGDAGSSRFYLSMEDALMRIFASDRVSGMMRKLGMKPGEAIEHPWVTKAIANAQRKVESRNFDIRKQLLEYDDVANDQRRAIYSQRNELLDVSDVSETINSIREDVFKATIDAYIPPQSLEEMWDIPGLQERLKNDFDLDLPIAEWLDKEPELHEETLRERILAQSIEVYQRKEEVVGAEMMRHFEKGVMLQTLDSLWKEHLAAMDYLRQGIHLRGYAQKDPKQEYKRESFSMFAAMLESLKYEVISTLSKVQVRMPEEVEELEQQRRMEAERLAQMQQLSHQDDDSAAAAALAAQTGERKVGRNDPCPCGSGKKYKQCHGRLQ
Sialic acid-binding Ig-like lectin 9 (Homo sapiens), sequence (Q9Y336 whole entry): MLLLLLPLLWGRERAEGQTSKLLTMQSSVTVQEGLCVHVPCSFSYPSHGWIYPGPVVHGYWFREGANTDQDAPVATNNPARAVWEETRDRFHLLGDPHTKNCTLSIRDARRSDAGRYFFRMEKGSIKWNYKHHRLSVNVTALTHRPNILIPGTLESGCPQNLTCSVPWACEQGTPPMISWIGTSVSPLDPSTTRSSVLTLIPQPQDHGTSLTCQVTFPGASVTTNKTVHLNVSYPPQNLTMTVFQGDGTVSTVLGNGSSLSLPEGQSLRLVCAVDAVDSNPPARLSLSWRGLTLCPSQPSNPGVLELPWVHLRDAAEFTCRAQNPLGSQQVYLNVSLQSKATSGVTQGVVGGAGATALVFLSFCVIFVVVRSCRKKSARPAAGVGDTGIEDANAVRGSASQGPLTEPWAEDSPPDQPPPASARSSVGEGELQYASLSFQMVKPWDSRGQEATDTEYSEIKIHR
Chromo domain-containing protein 1 (Saccharomyces cerevisiae (strain ATCC 204508 / S288c) (Baker's yeast)), sequence (P32657 whole entry, the tested form may be a part): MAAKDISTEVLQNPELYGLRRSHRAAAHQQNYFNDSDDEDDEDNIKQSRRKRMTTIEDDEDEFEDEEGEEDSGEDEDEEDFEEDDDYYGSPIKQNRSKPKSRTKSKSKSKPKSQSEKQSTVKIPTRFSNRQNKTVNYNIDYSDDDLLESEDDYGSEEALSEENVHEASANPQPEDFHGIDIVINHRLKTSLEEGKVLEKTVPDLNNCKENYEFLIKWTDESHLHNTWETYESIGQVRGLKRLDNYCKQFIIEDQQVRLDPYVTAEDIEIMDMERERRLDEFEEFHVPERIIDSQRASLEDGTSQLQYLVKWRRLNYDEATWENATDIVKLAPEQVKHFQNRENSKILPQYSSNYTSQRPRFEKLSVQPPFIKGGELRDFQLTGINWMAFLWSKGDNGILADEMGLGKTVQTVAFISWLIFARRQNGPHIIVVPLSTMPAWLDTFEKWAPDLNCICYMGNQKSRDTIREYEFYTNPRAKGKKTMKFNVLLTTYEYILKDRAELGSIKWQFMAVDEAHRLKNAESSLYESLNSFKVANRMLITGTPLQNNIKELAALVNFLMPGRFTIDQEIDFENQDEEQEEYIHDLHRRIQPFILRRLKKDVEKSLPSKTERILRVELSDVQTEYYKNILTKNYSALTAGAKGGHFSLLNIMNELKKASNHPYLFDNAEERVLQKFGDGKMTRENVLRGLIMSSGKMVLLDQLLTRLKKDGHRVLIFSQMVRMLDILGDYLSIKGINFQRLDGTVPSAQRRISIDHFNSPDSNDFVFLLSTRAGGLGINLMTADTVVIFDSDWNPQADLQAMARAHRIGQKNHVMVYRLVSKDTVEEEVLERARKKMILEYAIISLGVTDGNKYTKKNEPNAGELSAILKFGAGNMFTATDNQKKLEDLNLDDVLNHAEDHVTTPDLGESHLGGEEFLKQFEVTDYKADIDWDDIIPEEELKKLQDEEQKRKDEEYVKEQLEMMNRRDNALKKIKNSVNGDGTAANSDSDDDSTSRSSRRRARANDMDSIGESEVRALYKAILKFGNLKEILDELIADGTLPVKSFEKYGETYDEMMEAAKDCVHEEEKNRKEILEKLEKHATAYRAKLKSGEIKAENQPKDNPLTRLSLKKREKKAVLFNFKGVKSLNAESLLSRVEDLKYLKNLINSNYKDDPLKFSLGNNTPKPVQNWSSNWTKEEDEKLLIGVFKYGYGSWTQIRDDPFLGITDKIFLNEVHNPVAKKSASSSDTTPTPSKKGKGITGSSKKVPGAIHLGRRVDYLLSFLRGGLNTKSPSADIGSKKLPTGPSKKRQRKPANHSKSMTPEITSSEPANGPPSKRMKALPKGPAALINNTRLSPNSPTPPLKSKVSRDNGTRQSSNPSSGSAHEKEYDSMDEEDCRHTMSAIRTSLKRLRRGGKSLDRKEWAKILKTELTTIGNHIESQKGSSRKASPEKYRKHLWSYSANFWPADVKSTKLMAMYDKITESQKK

As for `C[S+]([O-])c1nncn1CC(=O)c1ccc2c(c1)CCO2` (stereo not given), the Percent Effect in experiment [1] is -5.7%; in experiment [2] it was 8.11%; in experiment [3], -3.44%; in [4], 36.4%; with Trypanosoma cruzi, 3.23%; in experiment [5], 26.6%. Besides, the Percent Effect is 12.4% in experiment [6]; -10.5% in the experiment filed under Homo sapiens; 3.23% in experiment [7]; 16.1% in experiment [8]; -9.11% in experiment [9].
In the case of `O=C1CCC2(CCN(Cc3cc(F)cc(F)c3)CC2)CN1CCO`, the Percent Effect is -6.11% in experiment [1]; 4.17% in experiment [2]; -0.613% in experiment [3]; 0.944% in [4]; 1.85% in the experiment with Trypanosoma cruzi; -24.7% in experiment [5]. In addition, the Percent Effect was 9.12% in experiment [6]; -8.34% in the experiment listed under Homo sapiens; 3.16% in [7]; 10.3% in [8]; -0.52% in experiment [9].
Consider `CN(Cc1ccncc1)CC(c1cccs1)N1CCOCC1` (stereo not given), for which the Percent Effect was -5.66% in experiment [1]; -29.7% in experiment [2]; -4.64% in experiment [3]; 13.6% in [4]; 8.63% in the experiment with Trypanosoma cruzi; -2.03% in [5]. In addition, the Percent Effect is 5.57% in [6]; 19.6% in the experiment listed under Homo sapiens; 5.94% in experiment [7]; 13.4% in [8]; -2.66% in experiment [9].
As for `CCCNC(=O)C(C)n1cc(Br)cn1` (stereo not given), the Percent Effect is -2.1% in experiment [1]; 7.79% in experiment [2]; -0.549% in [3]; 2.6% in experiment [4]; -1.87% in the experiment on Trypanosoma cruzi; -194% in [5]. Also, the Percent Effect in experiment [6] is 5.49%; in the experiment listed under Homo sapiens it was -4.17%; in experiment [7] it was 4.3%; in experiment [8], 18.5%; in [9], 0.506%.
Regarding `O=C(c1cccc(CN2CCCC2)c1)N1CCCC(n2cncn2)C1` (stereo not given), the Percent Effect is -4.8% in experiment [1]; 21.6% in experiment [2]; -12.1% in experiment [3]; -3.07% in [4]; -0.849% in the experiment with Trypanosoma cruzi; -10% in experiment [5]. The Percent Effect in experiment [6] was 16.2%; in the experiment filed under Homo sapiens, 23.3%; in [7] it was 6.4%; in [8], 16.1%; in experiment [9], -2.99%.
Regarding `c1ccc(OCC2CC3(CCN(Cc4ccncc4)CC3)CO2)nc1` (stereo not given), the Percent Effect in experiment [1] was -3.46%; in experiment [2], 9.33%; in experiment [3], 6.58%; in experiment [4] it was 5.09%; in the experiment with Trypanosoma cruzi, -4.13%; in experiment [5], -4.4%. The Percent Effect in experiment [6] is 12.2%; in the experiment filed under Homo sapiens, -5.36%; in experiment [7] it was 2.12%; in [8], 7.69%; in experiment [9], -5.62%.
With `CS(=O)(=O)CC(=O)N1C[C@H]2CCC[C@@]2(COCc2ccccn2)C1`, the Percent Effect is -1.45% in experiment [1]; 2.7% in [2]; -3.2% in [3]; 0.525% in experiment [4]; -0.88% in the experiment on Trypanosoma cruzi; 11.2% in [5]. The Percent Effect in [6] is 26%; in the experiment listed under Homo sapiens it was -5.57%; in [7], 0%; in experiment [8] it was 17.9%; in experiment [9] it was 0.642%.
Turning to `COc1cccc(C)c1C(=O)N1C[C@@H](CN(C)C)[C@@H](CO)C1`, the Percent Effect in experiment [1] was -3.79%; in experiment [2], 5.2%; in experiment [3], -2.32%; in experiment [4], 7.05%; in the experiment on Trypanosoma cruzi, 2.26%; in experiment [5], -2.76%. For the same molecule, the Percent Effect in [6] is 9.15%; in the experiment filed under Homo sapiens, -12.3%; in experiment [7] it was 6.45%; in experiment [8], 11.1%; in experiment [9], -0.303%.
In the case of `O=C(NCC(Cc1cccc(F)c1)N1CCCC1=O)c1cnccn1` (stereo not given), the Percent Effect in experiment [1] is -2.43%; in [2], 2.74%; in experiment [3] it was 8.47%; in experiment [4] it was -6.79%; in the experiment with Trypanosoma cruzi, -4.31%; in experiment [5], 3.64%. For the same molecule, the Percent Effect in [6] is 9.94%; in the experiment filed under Homo sapiens it was -2.19%; in experiment [7], 4.3%; in experiment [8], 5%; in experiment [9] it was -2.36%.
As for `Cc1cnn(CC2CCCN2C(=O)c2cccc(-n3cnnn3)c2)c1` (stereo not given), the Percent Effect in experiment [1] was -0.0058%; in experiment [2], 2.53%; in experiment [3], 6.56%; in experiment [4] it was 4.88%; with Trypanosoma cruzi, -1.79%; in experiment [5] it was 6.08%. The Percent Effect in experiment [6] was -0.573%; in the experiment filed under Homo sapiens it was 13.2%; in [7], 2.46%; in [8] it was 1.27%; in experiment [9], -1.78%.
